Activity calls are given as the source filed them. Rule for the calls: active = hit-call score of the fitted dose curve at least 0.9, where 1 is the maximum; inactive = score below 0.9.

The values below come from PubChem BioAssay (EPA / NIEHS).

Sequence of E-selectin (Homo sapiens) (P16581 whole entry, looked up): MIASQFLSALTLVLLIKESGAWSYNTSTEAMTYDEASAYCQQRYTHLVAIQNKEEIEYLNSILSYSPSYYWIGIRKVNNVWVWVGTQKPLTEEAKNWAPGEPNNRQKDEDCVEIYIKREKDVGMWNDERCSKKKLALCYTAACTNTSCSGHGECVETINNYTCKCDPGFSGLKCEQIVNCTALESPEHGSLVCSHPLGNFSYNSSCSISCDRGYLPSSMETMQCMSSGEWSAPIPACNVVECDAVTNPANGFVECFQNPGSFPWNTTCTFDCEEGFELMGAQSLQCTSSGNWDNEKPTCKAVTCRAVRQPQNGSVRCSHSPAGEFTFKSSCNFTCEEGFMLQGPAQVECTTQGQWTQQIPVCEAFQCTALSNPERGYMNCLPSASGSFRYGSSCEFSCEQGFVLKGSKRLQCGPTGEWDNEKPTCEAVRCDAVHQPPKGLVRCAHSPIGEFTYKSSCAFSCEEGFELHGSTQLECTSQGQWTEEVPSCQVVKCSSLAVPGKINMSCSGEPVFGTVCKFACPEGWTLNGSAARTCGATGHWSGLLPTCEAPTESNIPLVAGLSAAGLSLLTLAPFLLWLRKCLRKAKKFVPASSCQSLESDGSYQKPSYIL

Read-out in this experiment: E-selectin (Homo sapiens) (UniProt P16581)
As to the kind of experiment: BSK_LPS_Eselectin: BioMAP Diversity Plus: LPS Assay for Eselectin Biomarker Activity (AID 2283077). The conditions noted are these: primary human HUVEC with PBMC; actives raise or lower the signal. How it is done: BSK_LPS is a cell-based, multiplexed-readout assay that uses umbilical vein endothelium and peripheral blood mononuclear cells, a human vascular primary cell co-culture, with measurements taken at 24 hours after chemical dosing in a 96-well plate.BSK_LPS_Eselectin is an assay component measured in the BSK_LPS assay. It measures E-selectin antibody related to regulation of gene expression using ELISA technology.Data from the assay component BSK_LPS_Eselectin was analyzed into 1 assay endpoint. This assay endpoint, BSK_LPS_Eselectin, was analyzed with bidirectional fitting relative to DMSO as the negative control and baseline of activity. Using a type of binding reporter, gain or loss-of-signal activity can be used to understand changes in the signaling as they relate to the gene SELE. Furthermore, this assay endpoint can be referred to as a primary readout, because this assay has produced multiple assay endpoints where this one serves a signaling function. To generalize the intended target to other relatable targets, this assay endpoint is annotated to the cell adhesion molecules intended target family, where the subfamily is selectins.
The levels of cell surface (or secreted, indicated by the prefix "s") biomarker endpoints were measured by ELISA. Overt cytotoxicity to cells in confluent adherent cultures (all systems other than the BT system) was assessed by measuring total protein levels using sulforhodamine B (SRB) staining in parallel cultures at the time of biomarker measurements, indicated as SRB endpoints. For proliferation assays for adherent cell types, individual cell types are cultured at sub-confluence and relative cell numbers quantified by SRB staining at time points optimized for each system (48 h: 3C and CASM3C systems; 72 h: BT and HDF3CGF systems; 96 h: SAg system). SRB was performed by staining cells with 0.1% SRB after fixation with 10% TCA and reading wells at 560 nm.Viability and proliferation of PBMC (T cells) was quantified by Alamar Blue reduction for the SAg and BT systems. For PBMC viability (referred to as PBMC Cytotoxicity within the assay endpoint names), cells were plated (75,000/well in a 96-well plate) and then chemical samples added for 1 h before addition of activators, SEB and TSST-1 (20 ng/mL final concentration each). Cells were incubated for 90 h. Then, Alamar Blue (20 uL/well) (Invitrogen, Cat DAL1100) was added for 6 h, and the plates were read with a fluorescence microplate reader at 546/580 nm (excitation/emission). For PBMC proliferation, cells were plated and activated as above but incubated for only 16 h prior to addition of Alamar Blue. Plates were read after 6 h.
In the case of `CC(C)=CCC/C(C)=C/CO`, the result was inactive.

Consider `COCCOCCOCCOC`, for which the result was inactive.

For the compound `Cc1ccc(S(=O)(=O)O)cc1C`, the result was inactive.

Regarding `Nc1nc2ncc(CNc3ccc(C(=O)N[C@@H](CCC(=O)O)C(=O)O)cc3)nc2c(=O)[nH]1`, the outcome was inactive.

For orientation: AC50 means the concentration giving half of the maximal activity seen. Consider `O=C(O)c1cccc(N(Cc2cccnc2)c2ccc(OC(F)F)c(OC(F)F)c2)c1`, for which the AC50 was 11 µM (active).

For the compound `CC(C)CC(C)(O)C#CC(C)(O)CC(C)C` (stereo not given), the result was inactive.

Turning to `CC(C)CCCCCCCOC(=O)CCCCC(=O)OCCCCCCCC(C)C`, the result was inactive.

As to `C1=CCCC=CCCC=CCC1`, the result was inactive.

For `Cc1ccc(C)c(O)c1`, the outcome was inactive.

Take `O=C1CCCCCN1`: the result was inactive.

For `Cc1ccc(N)cc1O`, the result was inactive.

Take `CC(C)(O)c1coc(S(=O)(=O)NC(=O)Nc2c3c(cc4c2CCC4)CCC3)c1`: the result was inactive.

As for `COCCOc1cc2cc(C(=O)NC3CCN(C(C)C)CC3)n(CC(=O)Nc3ccc(Cl)cn3)c2cn1`, the result was inactive.

Take `O=c1n(CC2CO2)c(=O)n(CC2CO2)c(=O)n1CC1CO1` (stereo not given): the AC50 is 20 µM (active).

For the compound `CC(C)CCCCCCOC(=O)c1ccc(C(=O)OCCCCCCC(C)C)c(C(=O)OCCCCCCC(C)C)c1`, the outcome was inactive.

As to `CC[C@H](C)C(=O)O[C@H]1C[C@@H](C)C=C2C=C[C@H](C)[C@H](CC[C@@H]3C[C@@H](O)CC(=O)O3)[C@H]21`, the AC50 was 0.398 µM (active).

Regarding `Fc1ccccc1[C@@H](F)COC1CCC(Nc2ncnc3[nH]ncc23)CC1` (stereo not given in full), the AC50 was 29 µM (active).

In the case of `CCOc1cccc(-n2cc(C(=O)N3CCN(c4cc(C(=O)O)c5ccccc5c4)CC3)nc2-c2ccc(C)cc2)c1`, the AC50 was 31.3 µM (active).

For `O=C1OC(=O)C2C3C=CC(C3)C12` (stereo not given), the result was inactive.

Take `O=P(OC(CCl)CCl)(OC(CCl)CCl)OC(CCl)CCl`: the result was inactive.

With `CCOCCO`, the result was inactive.

Turning to `Cc1[nH]cnc1C[C@H]1CCc2c(C)c3ccccc3n2C1=O`, the outcome was inactive.

For `CCC(C)(C)C(=O)O[C@H]1C[C@@H](C)C=C2C=C[C@H](C)[C@H](CC[C@@H]3C[C@@H](O)CC(=O)O3)[C@H]21`, the AC50 is 0.168 µM (active).

Turning to `CC(=O)c1ccc2c(c1)[C@H](NC(=O)c1ccc(F)cc1)[C@@H](O)C(C)(C)O2`, the result was inactive.

Take `COc1cccc(-c2ccc(/C=C\CN3CCCCCC3)cc2Cl)c1`: the result was inactive.

`CCOCCOCCOCCO`: the result was inactive.

As to `CC/C(=C\C(=N/O)C(N)=O)C(C)[N+](=O)[O-]` (stereo not given), the outcome was inactive.

With `CC(C)=CCCC(C)=CC=O`, the result was inactive.

With `On1ccccc1=S`, the AC50 was 31.2 µM (active).

As to `CNCc1ccc(NC(=O)c2c[nH]c3c2C(=O)CCC3)cc1`, the outcome was inactive.

In the case of `Oc1ccc2c(c1)-c1ccccc1C2`, the outcome was inactive.

For the compound `CC[C@H]1CC[C@H](NCc2cc3c(cc2OC)[C@H]2C[C@H]2C(=O)N3C)[C@H](c2ccccc2)N1`, the result was inactive.

As for `CC(=O)OCCC(C)C`, the result was inactive.

As to `CCCCC(CC)COC(=O)CCCCCCCCC(=O)OCC(CC)CCCC` (stereo not given), the result was inactive.

Take `CN(C)c1ccc(Cc2ccc(N(C)C)cc2)cc1`: the outcome was inactive.

Turning to `CC(=O)OC[C@H]1O[C@@](COC(C)=O)(O[C@H]2O[C@H](COC(C)=O)[C@@H](OC(C)=O)[C@H](OC(C)=O)[C@H]2OC(C)=O)[C@@H](OC(C)=O)[C@@H]1OC(C)=O`, the result was inactive.

Turning to `CNS(=O)(=O)c1cc(C(=O)N2CCC(CCN3C4CCC3CC(n3c(C)nc5ccccc53)C4)(c3cccc(F)c3)CC2)c(Cl)cc1F` (stereo not given), the outcome was inactive.

With `CCc1cc(SCc2sc(-c3ccc(C(F)(F)F)cc3)nc2CN2CCN(c3ccc(OC)cc3)CC2)ccc1OCC(=O)O`, the AC50 is 14.8 µM (active).

On to `O=C(NS(=O)(=O)/C=C/c1ccccc1)c1ccc(F)cc1Cl`, for which the result was inactive.

For `CCNc1ccccc1`, the result was inactive.
